# Results reported in PubChem BioAssay (Tox21).
# “And” between values parts separate entries of the source, which are not always exact repeats. Equal values may be shown once. Inconclusive results are not listed. A call without a number means that no potency is given here. The source holds several records for some structures; these can differ, active in one and inactive in another. The source made the active and inactive calls. Calls come from the whole dose curve; as a rule, active = well fitted cell-killing curve with a large enough effect in the repeat runs; inconclusive = weak or mixed curves, or effect the other way; inactive = flat fitted curve, though single readings scatter.
# Experiment: qHTS assay to identify small molecule that activate the aryl hydrocarbon receptor (AhR) signaling pathway - cell viability counter screen (AID 743086); note: nearly all actives have a fitted effect of over 45% in size
# Settings: HepG2-AhR-luc viability, CellTiter-Fluor, 24 h; series mostly up to 70.3 µM
# From the text: U.S. Tox21 Program National Center for Advancing Translational Sciences [NCATS] NIH Chemical Genomics Center [NCGC] U.S. Environmental Protection Agency [EPA] National Institutes of Environmental Health Sciences [NIEHS] National Toxicology Program [NTP] U.S. Food and Drug Administration [FDA] Tox21 Assay overview: The Aryl hydrocarbon Receptor (AhR), a member of the family of basic helix-loop-helix transcription factors, is crucial to adaptive responses to environmental changes. AhR mediates cellular responses to environmental pollutants such as aromatic hydrocarbons through induction of phase I and II enzymes but also interacts with other nuclear receptor signaling pathways A cell based HepG2-AhR-luc assay (HG2L7.5c1 cell line, developed by Dr. Michael S. Denison, University of California at Davis) was used to assess the activation of AhR. HepG2 (human hepatocellular carcinoma) cells were stably transfected with an Ah receptor-responsive firefly luciferase reporter gene plasmid containing 20 dioxin responsive elements and luciferase reporter gene. Increased luciferase activity can be used to identify the compounds that induce AhR activation. The cytotoxicity of the compounds screened against the HepG2-AhR-luc cell line was tested in parallel by measuring the cell viability using CellTiter-Fluor assay in the same wells.
# Tox21 Assay Protocol Summary: 4000 cells in 5 uL/well were dispensed into white wall/solid bottom 1536-well plates using a Multidrop Combi (Thermo Fisher Scientific Inc., Waltham, MA) dispenser. After the assay plates were incubated at 37C for 5 h, 23 nL of compound or DMSO vehicle was transferred to the assay plates by a pintool station (Kalypsys, San Diego, CA). The plates were incubated at 37C for 24 hr. For cell viability measurement, 1 ul/well of CellTiter-Fluor reagent (Promega, Madison, WI) was added into the assay plates using a Flying Reagent Dispenser (FRD) (Aurora Discovery, CA),and then the assay plates were incubated at 37C for 30 min. The fluorescence intensity in the plates was measured using a ViewLux plate reader (PerkinElmer, Shelton, CT), followed by the addition of 4 uL of ONE-Glo Luciferase Assay reagent (Promega) using an FRD (Aurora Discovery). After the assay plates were incubated at room temperature for 30 min, luminescence intensity was measured using a ViewLux plate reader (Perkin Elmer).
# Potency is the fitted concentration of half-maximal effect.
row,SMILES,Potency
1,CCOCCOCCO,inactive
2,Brc1cc(Oc2cc(Br)c(Br)c(Br)c2Br)c(Br)c(Br)c1Br,inactive
3,O=c1oc(=O)c2cc3c(=O)oc(=O)c3cc12,inactive
4,CCC(C)CO (stereo not given),inactive
5,O=C(/C=C/C=C/c1ccc2c(c1)OCO2)N1CCCCC1,inactive
6,c1ccncc1,inactive
7,O=C(O)c1ccccc1Nc1cccc(C(F)(F)F)c1,inactive
8,COC(=O)CCC(=O)OC,inactive
9,CCCCCCCCCCCO,inactive
10,COc1cccc2c1C(=O)c1c(O)c3c(c(O)c1C2=O)C[C@@](O)(C(=O)CO)C[C@@H]3O[C@H]1C[C@H](N)[C@H](O)[C@H](C)O1,inactive and 3.85 µM (active)
11,Oc1ccc(O)cc1,inactive
12,O=S(=O)(O)c1ccc(O)cc1,inactive
13,NNc1ccc(C(=O)O)cc1,inactive
14,CCCc1c(OCCCCc2nn[nH]n2)ccc(C(C)=O)c1O,inactive
15,Cc1[nH]c(=O)c(C#N)cc1-c1ccncc1,inactive
16,CC1=CC2C3CC(C=C3C)C2C1 (stereo not given),inactive
17,C=CC(C)(CCC=C(C)C)OC(C)=O (stereo not given),inactive
18,COc1ccccc1/C=C/C=O,inactive
19,Nc1ccc(S(=O)(=O)Nc2cnc3ccccc3n2)cc1,inactive
20,O=C1c2cccc(O)c2C(=O)c2c(O)cccc21,inactive

row,SMILES,Potency
1,COC(=O)c1ccccc1,inactive
2,CNCCCC12CCC(c3ccccc31)c1ccccc12,inactive and 61.1 µM (active)
3,CC(=O)c1ccccn1,inactive
4,c1ccc(Nc2ccccc2)cc1,inactive
5,OCCO,inactive
6,C=C(C)C1CC=C(C)CC1 (stereo not given),inactive
7,CC(C)OC(=O)C(C)(C)Oc1ccc(C(=O)c2ccc(Cl)cc2)cc1,inactive
8,c1ccc2c(c1)c1cccc3ccc4cccc2c4c31,inactive
9,CC(CCC(=O)O)(c1ccc(O)cc1)c1ccc(O)cc1,inactive
10,CCCCC(CC)COC(=O)c1ccc(N(C)C)cc1 (stereo not given),inactive
11,NC=O,inactive
12,C[Si](C)(C)O[Si](C)(C)C,inactive
13,C=C(C)C(=O)OCCOC(=O)C(=C)C,inactive
14,Cc1ccc2c(n1)Oc1ccc(C(C)C(=O)OCC(=O)N(C)C)cc1C2 (stereo not given),inactive
15,CCCCOCCOCCO,inactive
16,O=P(O)(O)O,inactive
17,COc1ccc(C(=O)CC(=O)c2ccc(C(C)(C)C)cc2)cc1,inactive
18,Nc1ncnc2nc[nH]c12,inactive
19,Nc1ccccc1N,19.8 µM (active)
20,O=Cc1ccccc1O,inactive
